The text below walks through data of PubChem BioAssay AID488890 (Southern Research Specialized Biocontainment Screening …, 2010).

The structures appear in SMILES notation. About 1,300 (0.41%) of roughly 320,000 compounds were called active. Another 3% or so got no clear call; they are omitted. No rule for the calls is given here. The list is a sample of the results. Potency and affinity values are given separately.

This assay can be described thus: growth inhibition of non-replicating M. tuberculosis (AID 488890).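 Also: plate controls were DMSO cells for no effect and high antibiotic wells for full effect.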 Conditions: Mycobacterium tuberculosis non-replicating, at 25 µM, stronger effect = higher value.
With `O=[N+]([O-])c1ccc(NC(=S)N2CCc3ccccc3C2)cc1`, the inhibition (usually the change of the read-out against control, counted positive when it falls) is -1.08%.
In the case of `CC[n+]1c(/C=C(/C)SC)sc2ccccc21`, the inhibition turned out to be 67%.
Take `CC[n+]1c(/C=C(\C)SC)sc2ccccc21`: the inhibition was 0.12%.
On to `CCn1c(N2CCN(C(=S)NCCc3ccccc3)CC2)nc2ccccc21`, for which the inhibition worked out at 63.9%.
Under `COc1ccc2[nH]c(C)c(CCNCc3cn(C)c4ccccc34)c2c1` stands 60.3%.
The same measure for `Cc1[nH]c2ccc(OC(F)(F)F)cc2c1CCNCc1cccc([N+](=O)[O-])c1`: 77.6%.
For the compound `CC1=C(CCN2CCN(C3CCCC3)C(CCO)C2)C(C)(C)CCC1` (stereo not given), the inhibition came to 54.5%.
Consider `CC1=C(CCN2CCN(C(C)C)C(CCO)C2)C(C)(C)CCC1` (stereo not given), for which the inhibition was 12.7%.
For the compound `CCOc1ccccc1NC(=S)N1CCC(c2nc3ccccc3o2)CC1`, the inhibition came out at 29.4%.
Consider `COc1ccc(NC(=O)Cn2nnc(C(=O)NCc3ccco3)c2N)cc1`, for which the inhibition was -3.46%.
As to `CCCC1(CCC)NC(=O)NC1=O`, the inhibition turned out to be 36.8%.
As for `O=C(CCc1ccccc1)NCc1ccncc1`, the inhibition is 7.15%.
For `Cc1nc(Nc2ccc(S(N)(=O)=O)cc2)oc1C`, the inhibition is 71.4%.
As to `CSc1ccc(C(=O)C2CCCN(C(=O)c3ccc4c(c3)OCO4)C2)cc1` (stereo not given), the inhibition was 71.2%.
`CSc1ccc(C(=O)C2CCCN(C(=O)c3nonc3C)C2)cc1` (stereo not given): the inhibition was found to be 62.8%.
With `C=CCN(CC=C)C(=O)C1CC(=O)N(c2ccc(Br)cc2)C1` (stereo not given), the inhibition amounted to 0.89%.
For the compound `O=c1cc(NS(=O)(=O)c2ccccc2)nc(SCc2c(Cl)cccc2Cl)[nH]1`, the inhibition is -0.92%.
Under `O=C(NNc1cccc(Cl)n1)Nc1ccc(F)cc1` stands 9.17%; under `CCCCC(=O)N(CCOC)c1nnc(-c2ccc(OC)cc2)s1`, 11.8%.
With `CCC(=O)N1c2ccc(S(=O)(=O)N3CCN(CC)CC3)cc2CC1C` (stereo not given), the inhibition is -2.95%.
`Cc1nc2c(=O)oc3ccccc3c2n1-c1ccccc1`: the inhibition is 66.8%.
Take `Cn1c(C(F)(F)F)nc2c(=O)oc3ccccc3c21`: the inhibition amounted to 71.2%.
`Cc1cc(Cl)c2oc(C(=O)N3CCN(c4cccc(C)n4)CC3)c(C)c2c1`: the inhibition was 22.3%.
The same measure for `O=C(NN=C1CCCC1)c1ccccc1O`: 8.13%.
In the case of `CCOC(=O)N1CCC(=NNC(=O)c2cc3ccccc3cc2O)CC1`, the inhibition turned out to be 31.9%.
As for `Cc1ccc(Cn2c(=N)n(CC(O)c3ccco3)c3ccccc32)cc1` (stereo not given), the inhibition was 18.9%.
For `N=c1n(Cc2ccccc2)c2ccccc2n1CC(O)c1ccco1` (stereo not given), the inhibition was found to be 2.91%.
Under `CC1CCC/C(=C\Nc2ccc(O)cc2)C1=O` (stereo not given) stands 13.7%; under `CC1CCC/C(=C\Nc2ccc(C(=O)O)cc2)C1=O` (stereo not given), -12.5%.
As to `O=C1c2cccc(OCC(=O)N3CCCc4ccccc43)c2CCN1Cc1cccnc1`, the inhibition is 15.4%.
For the compound `O=C(NC1CCCC1)c1cc(-c2ccccc2O)on1`, the inhibition stood at 4.68%.
Consider `O=C(NC1CCCCC1)c1cc(-c2cccs2)on1`, for which the inhibition is 43.1%.
`CN(Cc1cccs1)C(=O)COC(=O)CNC(N)=O`: the inhibition was determined as 2.55%.
As for `O=C(c1ccccc1)c1cncc(Br)c1`, the inhibition was found to be 19%.
For `CCc1ccc(C(=O)c2cncc(Br)c2)cc1`, the inhibition is 70%.
For the compound `Cc1ccc(C)n1-c1ccc(N2CCOCC2)c([N+](=O)[O-])c1`, the inhibition is -3.61%.
Under `Cc1nn(C)c(C)c1NC(=S)Nc1ccc(S(=O)(=O)Nc2ncccn2)cc1` stands -12.7%; under `CCC/C=C(\CCC)C(NC(=O)CCc1ccccc1)c1ccc(C(F)(F)F)cc1` (stereo not given), -8.64%.
For `Cc1ccc(O)c(C)c1`, the inhibition is -0.5%.
The same measure for `Cc1cc(C(c2ccc(O)cc2)c2cc(C)c(O)cc2C)c(C)cc1O`: 19.6%; for `CN(C)CCCn1c(-c2ccccc2)nc(=S)c2c1CCCC2`: 3.62%.
Take `CN(C)CCN1C(=O)C2C(C(=O)Nc3cc(Cl)cc(Cl)c3)C3C=CC2(O3)C1C(=O)NC1CCCCC1` (stereo not given): the inhibition is 5.38%.
On to `COc1ccc(OCCCC(=O)OCC(=O)Nc2nnc(-c3ccccc3)o2)cc1`, for which the inhibition turned out to be 24.6%.
Under `CC(C)c1ccc(OCC(=O)NCCO)cc1` stands -10.9%; under `Cc1ccccc1N1CCN(Cc2cc3c(cc2[N+](=O)[O-])OCO3)CC1`, 45.5%.
Turning to `Cc1ccccc1N1CCN(Cc2ccc(Br)o2)CC1`, the inhibition was 35.5%.
As to `Cc1cccc(N2CCN(Cc3ccoc3)CC2)c1C`, the inhibition worked out at 11.8%.
Turning to `Cc1ccc(CN2CCN(c3ccccc3Cl)CC2)o1`, the inhibition is -0.79%.
Turning to `Cc1cccc(N2CCN(Cc3ccc(Br)o3)CC2)c1C`, the inhibition worked out at 51.8%.
In the case of `Clc1ccccc1N1CCN(Cc2ccc(Br)o2)CC1`, the inhibition was 19.6%.
For `CCOc1ccc(N=C2SCC(=O)N2CC)cc1`, the inhibition was found to be 25.3%.
Consider `O=C(Nc1cccc([N+](=O)[O-])c1)NC1CCS(=O)(=O)C1` (stereo not given), for which the inhibition is -1.42%.
Consider `CSc1ccccc1NC(=O)CN(C)CC(=O)Nc1c(F)cccc1F`, for which the inhibition was 6.62%.
Turning to `O=C1c2cccc3cccc(c23)C(=O)N1CCCc1n[nH]c(=S)n1-c1ccccc1`, the inhibition is -14.7%.
On to `C=CCN(C)NC(=O)Nc1ccccc1`, for which the inhibition is 6.98%.
In the case of `Cc1c(NC(=O)CCCCCN2C(=O)c3ccccc3C2=O)c(=O)n(-c2ccccc2)n1C`, the inhibition was -3.66%.
For the compound `COc1cc(C(=O)N2CCC(NC(=O)C(Cc3ccccc3C)NC(C)=O)CC2)cc(OC)c1OC` (stereo not given), the inhibition worked out at 3.5%.
As for `COC(=O)Cn1c(C)nc([N+](=O)[O-])c1Br`, the inhibition is -5.82%.
`Cc1c(Br)c([N+](=O)[O-])nn1CC(=O)c1ccccc1`: the inhibition was -6.01%.
`Cc1nc([N+](=O)[O-])c(Br)n1CC(=O)c1cccc([N+](=O)[O-])c1`: the inhibition came out at 68.4%.
As for `Cc1nc([N+](=O)[O-])cn1CC(=O)c1ccc(Cl)cc1`, the inhibition was -12.5%.
Regarding `COc1ccc(OC)c(C(c2nnnn2CC2CCCO2)N2CCN(C)CC2)c1` (stereo not given), the inhibition is 9.88%.
Take `COc1ccc(F)cc1S(=O)(=O)Nc1ccncc1`: the inhibition came to 10.8%.
On to `N/C(COc1ncn(-c2ccccc2)n1)=N\S(=O)(=O)c1ccccc1`, for which the inhibition came to 20.4%.
Under `CCOC(=O)C1CCCN(Cc2nc(N)nc(Nc3ccccc3)n2)C1` (stereo not given) stands 42%; under `O=C(NC1CC1)c1nc2c(nnn2Cc2ccccc2Cl)c(=O)[nH]1`, 17.4%; under `O=C(NC1CCCC1)c1nc2c(nnn2Cc2ccccc2Cl)c(=O)[nH]1`, 79.4%.
For `Cn1c(CCc2ccccc2)nnc1SCC(=O)N1CCCC1`, the inhibition is -11.6%.
Under `O=C1NC2(CCCCC2)N=C1c1ccccc1` stands -21.1%; under `N#CC(C#N)=c1ccc2c(c1)N1C(c3ccccc3)=CC(c3ccccc3)C3CCCCC31N=2` (stereo not given), -0.07%; under `CC(C)(c1ccccc1)c1ccc(OCC(O)CN2CCCC2)cc1` (stereo not given), 50%.
Consider `CCOc1ccc(OCC(O)CNC2CCN(Cc3ccccc3)CC2)cc1` (stereo not given), for which the inhibition worked out at 35%.
On to `CC(C)(C)c1ccc(-n2ncc3c2CCCC3NC(=O)CN2CCOC2=O)cc1` (stereo not given), for which the inhibition came out at 10.9%.
As to `COC(=O)Nc1ccc(S(=O)(=O)N2c3ccccc3CCC2C)cc1` (stereo not given), the inhibition turned out to be 47.6%.
On to `Cc1ccc(S(=O)(=O)N2CCC(C(=O)OC(C)C(=O)N(C)c3ccccc3)CC2)cc1C` (stereo not given), for which the inhibition was 36%.
